TRHR ag: agonists of human TRH receptor; TRHR cells, calcium flux fluo-8, FDSS agonist mode; activation, % at 2 µM; hit rate 0.18% among 360,000; in the data active = activation above about 30%; also: 0% is about no effect
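Fluo-8-loaded TRHR cells; 10 s baseline, compound added, kinetic Ca2+ fluorescence read 1/s, agonist mode.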
TRHR enhancer: TRH receptor (human) allosteric enhancement; P34981; TRHR cells, fluo-8 calcium fluorescence, EC20 TRH enhancement; enhancement, % at 2 µM; hit rate 0.66% among 360,000; AID 493056; in the data active = enhancement above about 30%; also: 0% is about no effect
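Enhancer read-out: after compound pinning and an initial kinetic agonist-mode read, an EC20 of TRH (10 nM final) was injected and fluo-8 calcium signal (Ex 480/Em 530) followed at 1 s/cycle for 100 cycles in TRHR-expressing cells.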
PTHR1 ag: PTHR1 (human) receptor agonism; Q03431; HEK293 GP2 PTHR1 cells, GloSensor cAMP luminescence, 1 h; Potency, µM (series often up to 115 µM), for the others: at the highest dose activation, most hits filed as activators; hit rate 0.075% among 410,000; AID 743266; also: potency is read from the fitted curve at half-maximal effect; nearly all actives have a fitted effect of over 55% in size
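HEK-293-derived GP2 cells expressing PTHR1 and a GloSensor cAMP reporter, 3,000/well, plated overnight, given luciferin plus IBMX (each 0.5 mM as added) for 1 h at 37 °C, then compound for 1 h at 37 °C. Luminescence was read after 15 min at room temperature.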
GLP-1R inv ag: GLP-1 receptor (human) inverse agonism. AID 624417. hit rate 1.6% among 410,000. Potency, µM (highest dose often 38.3 µM), inactives show top-dose activity change, negative = inhibition, most hits filed as inhibitors. HEK293 GLP-1R CRE-luciferase, luminescence, 24 h; GLP-1R form is constitutively active. P43220; also: potency is read from the fitted curve at half-maximal effect; % is scaled to controls: 0 for no effect and ±100 for the full control effect; nearly all actives have a fitted effect of over 55% in size
Target sequence (P43220 whole entry, looked up): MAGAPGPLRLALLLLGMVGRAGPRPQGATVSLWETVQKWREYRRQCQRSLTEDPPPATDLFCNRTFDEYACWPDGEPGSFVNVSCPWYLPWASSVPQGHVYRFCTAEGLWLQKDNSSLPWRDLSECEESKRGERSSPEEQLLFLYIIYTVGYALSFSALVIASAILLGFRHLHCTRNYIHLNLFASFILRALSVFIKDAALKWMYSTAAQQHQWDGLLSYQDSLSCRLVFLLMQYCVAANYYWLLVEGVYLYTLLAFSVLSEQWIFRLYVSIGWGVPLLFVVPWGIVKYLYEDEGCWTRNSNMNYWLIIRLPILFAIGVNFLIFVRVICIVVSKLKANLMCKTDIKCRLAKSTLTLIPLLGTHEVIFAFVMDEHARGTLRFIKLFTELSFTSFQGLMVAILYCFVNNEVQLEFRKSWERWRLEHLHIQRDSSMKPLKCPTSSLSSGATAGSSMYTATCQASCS
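HEK293 cells stably co-expressing a cAMP-responsive luciferase reporter and constitutively active GLP-1R were seeded, incubated 12 h, then exposed to compounds for 24 h at 37 C. Luminescence was read 12 min after detection reagent; inverse agonists lower signal.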
GLP1R cytotox: cytotoxicity counter-screen for GLP-1 receptor inverse agonists | HEK293 cAMP-luciferase reporter cells, luminescence, 24 h | Potency, µM (doses to about 38.3 µM), inactives show at the highest dose activity change, negative = inhibition, hits mostly inhibitors | hit rate 0.13% among 410,000 | AID 624418;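 also: loss of luciferase light is scored as toxicity; potency is read from the fitted curve at half-maximal effect; % is scaled to controls: 0 for no effect and ±100 for the full control effect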
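Cells in DMEM/10% Nu serum/1% pen-strep, 1536-well format. Pre-incubated 12 h, dosed with 23 nL compound, incubated a further 24 h. Luciferase detection, 12 min at room temp, luminescence.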
GLP1R ag: agonists of human GLP-1 receptor. P43220. HEK293 GLP-1R CRE-luciferase, luminescence, 4-6 h; cells express a hypersensitive GLP-1R form. Potency, µM (doses to about 45.6 µM), without a hit: at the highest dose activation, most hits filed as activators. hit rate 0.007% among 380,000; also: potency is read from the fitted curve at half-maximal effect; % of control where 0% means no effect
* marks the source's active call; other numbers are inactive results; i = inactive; ? = inconclusive; / = no result shown; [ ] = another dose, or the depositor's remark. Only some compounds are listed: those with a hit (about 2.4% of all), similar ones and a draw of the others. Unless noted, calls follow the shape of the dose curve; as a rule, active = well fitted curve in the direction sought with a large enough effect; inconclusive = small, poorly fitted or top-dose-only effect, or another doubt; inactive = no such curve, though single readings can be large; an effect the other way counts as inactive or inconclusive.

SMILES | TRHR ag | TRHR enhancer | PTHR1 ag | GLP-1R inv ag | GLP1R cytotox | GLP1R ag
COC(=O)C=CC(=NNc1ccccc1)c1ccccc1 | / | / | -5% | 7.9µM* | -8% | ?
O=C(NC1=NCCS1)c1ccccc1Cl | 0 | -2 | 1% | 39% | -5% | -5%
O=C(NNC(=O)c1cccnc1)Nc1cccc2ccccc12 | 0 | 3 | -7%[57.5 µM] | -5% | -1% | 8%
Cc1c(N2C(=O)/C(=C/c3ccc(N(C)C)cc3)N(C)C2=S)c(=O)n(-c2ccccc2)n1C | / | / | i | ? | 5.6µM* | 9%
O=C(Nc1ccccc1Sc1ccccc1)c1ccc(F)cc1 | 0 | 0 | -15% | 5µM* | 27% | 20%
CS(=O)(=O)N1N=C(c2ccco2)CC1c1ccccc1 (stereo not given) | -1 | -2 | -1% | 9% | 9% | -4%
Cc1ccc(-c2noc(CCC(=O)NCCN3CCc4ccccc4C3)n2)cc1 | 0 | 4 | -17% | ? | 42% | -3%
CSc1nnc([C@H](C)NC(=O)OC(C)(C)C)o1 | 0 | -4 | i | -1% | 5% | 9%
COc1ccccc1N1CCN(C(=O)c2ccco2)CC1 | 1 | 31* | i | 11% | -4% | 0%
CCOc1ccc(CNC(=O)C2=Cc3cccc(OC)c3OC2)cc1 | -1 | 6 | -5% | 13% | -7% | /
CCc1nc2ccc(C(=O)NCCc3c[nH]c4ccccc34)cn2c1N(C)CCCc1ccccc1 | / | / | i | ? | -15% | 1%
COc1ccc(C(=O)OC(C(=O)c2ccccc2)c2ccccc2)cc1 (stereo not given) | 1 | 4 | -13% | ? | 8% | 2%
Cc1c(C(=O)NCc2ccc(F)cc2)sc(=O)n1Cc1ccc(Cl)c(Cl)c1 | / | / | i | 10µM* | -15% | -1%
COc1ccc([C@@H]2CC=C(C(=O)O)[C@H](c3ccc(F)cc3)N2S(=O)(=O)c2ccc(C)cc2)cc1OC | 0 | 1 | -7% | -2% | -3% | 0%
COc1ccc2[nH]c3c4c(ccc3c2c1)C(=O)C=CC4=O | -2 | 1 | -8% | ? | 7.9µM* | 11%
O=C(CSc1nnc(COc2ccc(Cl)cc2)o1)N1c2ccccc2CCc2ccccc21 | 0 | 3 | -19%[57.5 µM] | 3.5µM* | ? | -3%
O=C(c1cnc(N2CCN(c3ccccn3)CC2)c2ccccc12)N1CCN(c2cccc(Cl)c2)CC1 | 0 | 4 | -49% | 2.2µM* | -19% | 2%
CCOc1ccc(-c2ccc(SC)nn2)cc1 | 0 | 4 | -34% | 2.2µM* | -2% | -2%
Cc1cc(NC(=O)CSc2nc3cc(Cl)ccc3o2)no1 | 0 | 2 | i | 2.5µM* | ? | 5%
COc1ccccc1NC(=S)NCC1CCCCC1 | 0 | -1 | 1% | 10µM* | ? | 5%
Cc1ccc(N/N=C2\CCS(=O)(=O)c3sccc32)cc1 | 0 | 0 | -15% | 4µM* | -28% | 15%
O=C(Nc1cccc(Cl)c1)c1ccc2nc(Cc3ccccc3)oc2c1 | 1 | 0 | -35% | 10µM* | ? | /
CCC(C)c1ccc(NC(=S)N2CCN(c3ccccn3)CC2)cc1 (stereo not given) | -1 | -2 | -32% | ? | -7% | -5%
Cc1ccccc1OCC(=O)Nc1ccc2c(c1)Cc1ccccc1-2 | -1 | 5 | i | 41% | 16% | 7%
S=C(NCCN1CCOCC1)N/N=C/c1cccs1 | -1 | -8 | i | 3.2µM* | -12% | 4%
SMILES | TRHR ag | TRHR enhancer | PTHR1 ag | GLP-1R inv ag | GLP1R cytotox | GLP1R ag
CC(N=C1NS(=O)(=O)c2ccccc21)C(=O)OCC(=O)N(C)C1CCS(=O)(=O)C1 (stereo not given) | 1 | -1 | -4% | -3% | -3% | -7%
CCCCCn1c(=N)n(CC(O)COc2cccc(C)c2)c2ccccc21 (stereo not given) | 2 | 7 | -52% | 11µM* | ? | /
Cc1cccc(N2CCN(S(=O)(=O)c3c(C)[nH]c(C)c3C(=O)N3CCCCC3)CC2)c1C | 1 | 30* | -9% | ? | -21% | 4%
COc1nnc(-c2ccc(N3CCCCC3)c(NC(=O)c3ccc(C)cc3)c2)c2ccccc12 | 0 | -10 | i | -11% | -15% | 1%
O=C(Cc1ccccc1)NCCc1cnc[nH]1 | 0 | 6 | i | 24% | -2% | 6%
Cc1nc(S(=O)(=O)N(C)c2ccccc2)c(C#N)c(C)c1Cl | / | / | -93% | 5.6µM* | 62% | -7%
COc1ccc(NC(=O)Nc2cccc3c2O[C@H](CN(C)C(=O)Nc2ccc(C(F)(F)F)cc2)[C@@H](C)CN([C@H](C)CO)C3=O)cc1 | / | / | i | 2% | 0% | -2%
O=C1C2C3CCCC3=C3CCCC3C2C(=O)N1c1cccc(Cl)c1 (stereo not given) | 1 | -4 | -6%[57.5 µM] | 3.5µM* | 2% | -2%
Cc1ccc(NC(=O)CCCN2C(=O)COc3ccc(C)cc32)c(C)c1 | -1 | 19 | -15% | ? | -11% | /
COCCN=c1scc(-c2cc(OC)ccc2OC)n1/N=C/c1c[nH]c2ccccc12 | 0 | 15 | i | ? | -37% | 0%
COc1ncnc2c1ncn2CCCNCC(c1ccccc1)c1ccccc1 | / | / | -26% | -24% | -8% | 7%
CC(Oc1ccccc1)C(=O)N(CCC1=CCCCC1)c1c(N)n(Cc2ccccc2)c(=O)[nH]c1=O (stereo not given) | 0 | -6 | -52% | ? | -8% | 2%
COc1ccc(C)cc1S(=O)(=O)N(CC(=O)NCc1ccc(Cl)cc1)Cc1ccccc1 | 0 | -5 | -21% | 0% | -23% | -2%
O=C(O)c1cccc(N(CCO)CCO)c1 | 1 | 14 | -58% | 0% | -5% | 5%
O=C(N1CCOCC1)C12CC3CC(C1)CC(n1cnc(Cl)n1)(C3)C2 | 0 | 32* | -17% | 2% | 4%[1.53 µM] | 10%

Assay outcomes as filed in PubChem.
